Data published in PubChem BioAssay (EPA / NIEHS).
Calls of active or inactive are those of the source. Rule for the calls: active = hit-call score of the fitted dose curve at least 0.9, where 1 is the maximum; inactive = score below 0.9.

Test system: not listed separately
Test: ATG_SREBP_CIS: Attagene CIS-FACTORIAL HepG2 Assay for human Sterol Regulatory Element Binding (SREBP) (AID 2282962)
Details: HepG2 Attagene cis-factorial SREBP reporter, mRNA; actives raise or lower the signal
How it was run: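 mRNA induction of transfected cis-promoter reporters in HepG2 cells, 24 h post-dose. Detection: RT-PCR with 6-FAM-labelled products, HpaI digest, capillary electrophoresis. DMSO served as negative control and baseline.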

SMILES | outcome | AC50
O=C(O)C(Br)Br | inactive | 
C=CC(=O)OCCO |  | 172 µM (active)
CCCCCCCCCCCCCCCC[N+](C)(C)C | inactive | 

Target: Signal transducer and activator of transcription 3 (Homo sapiens) (UniProt P40763)
Test: ATG_STAT3_CIS: Attagene CIS-FACTORIAL HepG2 Assay for human Signal Transducer and Activator of Transcription 3 (STAT3) (AID 2282963)
Details: HepG2, Attagene cis-factorial STAT3 reporter transcription; actives raise or lower the signal
How it was run: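 HepG2 cells transiently transfected with multiple cis-element-driven reporter units report endogenous transcription factor activity. After 24 h compound exposure, reporter mRNA is measured by RT-PCR, 6-FAM labelling, HpaI digestion and capillary electrophoresis. Fitted bidirectionally versus DMSO.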

Chain of Signal transducer and activator of transcription 3 (Homo sapiens) (P40763 whole entry, looked up): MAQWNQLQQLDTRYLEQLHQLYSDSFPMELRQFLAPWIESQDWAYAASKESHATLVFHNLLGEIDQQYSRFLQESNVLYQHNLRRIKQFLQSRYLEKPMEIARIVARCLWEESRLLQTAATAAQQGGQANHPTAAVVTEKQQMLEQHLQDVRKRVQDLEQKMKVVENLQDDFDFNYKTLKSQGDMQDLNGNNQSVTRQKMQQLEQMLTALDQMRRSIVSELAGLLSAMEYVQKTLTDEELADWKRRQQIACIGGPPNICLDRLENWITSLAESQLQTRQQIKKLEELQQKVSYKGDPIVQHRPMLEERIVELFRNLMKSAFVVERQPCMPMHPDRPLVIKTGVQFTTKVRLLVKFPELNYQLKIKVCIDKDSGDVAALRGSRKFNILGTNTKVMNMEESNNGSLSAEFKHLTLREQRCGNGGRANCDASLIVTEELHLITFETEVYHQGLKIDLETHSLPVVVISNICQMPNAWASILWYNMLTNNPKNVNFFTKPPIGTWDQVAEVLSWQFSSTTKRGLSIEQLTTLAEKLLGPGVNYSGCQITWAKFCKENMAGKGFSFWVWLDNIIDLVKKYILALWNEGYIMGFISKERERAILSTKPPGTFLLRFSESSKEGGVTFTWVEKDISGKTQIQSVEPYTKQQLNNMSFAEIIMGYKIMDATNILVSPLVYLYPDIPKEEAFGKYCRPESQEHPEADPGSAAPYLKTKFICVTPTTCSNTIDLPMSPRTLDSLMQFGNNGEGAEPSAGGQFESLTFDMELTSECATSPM

SMILES | outcome | AC50
CCCCCCCCCCCC#N | inactive | 
O=C(NC(=O)c1c(F)cccc1F)Nc1ccc(Oc2ccc(C(F)(F)F)cc2Cl)cc1F | inactive | 
CC1CCCC1.[C-]#[O+].[C-]#[O+].[C-]#[O+].[Mn] | inactive | 
CCCCNP(N)(N)=S | inactive | 
CC(=O)C=Cc1ccccc1 | inactive | 
CCC(=O)c1ccc(Cl)cc1 | inactive | 
Nc1ccccc1C(=O)Oc1ccc2ccccc2c1 |  | 74.5 µM (active)
C=CC(=O)OC | inactive | 
CC(C)CCCCCCCOC(=O)c1ccccc1C(=O)OCCCCCCCC(C)C | inactive | 
N#CCNCC#N | inactive | 
CN(C)N | inactive | 
CN1C[C@H](C(=O)N[C@]2(C)O[C@@]3(O)[C@@H]4CCCN4C(=O)[C@H](Cc4ccccc4)N3C2=O)C=C2c3cccc4[nH]cc(c34)C[C@H]21 | inactive | 
O=[N+]([O-])C=Cc1ccccc1 |  | 33.4 µM (active)
Nc1ccc(Cl)c(Cl)c1 | inactive | 
CCCCOP(=O)(O)OCCCC | inactive | 
O=C(O)CCl | inactive | 
CC(O)CN(CC(C)O)CC(C)O (stereo unspecified) | inactive | 
Nc1cc(Cl)cc(Cl)c1 | inactive | 
O=[N+]([O-])c1ccc(Cl)cc1 | inactive | 

SMILES | outcome | AC50
Cc1ccc(C)c2ccccc12 | inactive | 
C=CCO | inactive | 
COC(=O)COc1ccc(Cl)cc1Cl | inactive | 
[CH3][Sn]([Cl])([Cl])[Cl] | inactive | 
CC(=O)c1cc2c(cc1C)C(C)(C)C(C)CC2(C)C (stereo unspecified) | inactive | 
Nc1ccc(-c2ccc(N)c(N)c2)cc1N | inactive | 
c1cc(OCC2CO2)ccc1Cc1ccc(OCC2CO2)cc1 (stereo unspecified) |  | 54.8 µM (active)
C=CC(=O)OCCCCOC(=O)C=C | inactive | 
c1ccc2c(c1)CCCC2 | inactive | 
CCOC(=O)C1OC1(C)c1ccccc1 (stereo unspecified) | inactive | 
[Cl][Sb]([Cl])[Cl] | inactive | 
COc1ncc(F)c2nc(S(=O)(=O)Nc3c(F)cccc3F)nn12 | inactive | 
CC(C)[C@@H](C(=O)O[C@@H](C#N)c1cccc(Oc2ccccc2)c1)c1ccc(Cl)cc1 | inactive | 
C[C@]12CC[C@H]3[C@@H](CC[C@@]45O[C@@H]4C(O)=C(C#N)C[C@]35C)[C@@H]1CC[C@@H]2O | inactive | 
O=[N+]([O-])c1cc([N+](=O)[O-])c2ccccc2c1 | inactive | 
O=C(O)C(Br)Br | inactive | 
C=CC(=O)OCCO | inactive | 
CCCCCCCCCCCCCCCC[N+](C)(C)C | inactive | 

Test system: not listed separately
Test: ATG_TA_CIS: Attagene CIS-FACTORIAL HepG2 Assay for human TA Basal Promoter (AID 2282964)
Details: HepG2 Attagene CIS-factorial TA basal promoter reporter; actives raise or lower the signal
How it was run: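 Transfected HepG2, 24 h compound exposure; RNA → RT-PCR → FAM primer extension → HpaI cut → CE fluorescence. Gain/loss-of-signal fitted against DMSO negative control. Background-control readout.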

SMILES | outcome
CCCCCCCCCCCC#N | inactive
CC1CCCC1.[C-]#[O+].[C-]#[O+].[C-]#[O+].[Mn] | inactive
CCCCNP(N)(N)=S | inactive
CC(=O)C=Cc1ccccc1 | inactive
CCC(=O)c1ccc(Cl)cc1 | inactive
Nc1ccccc1C(=O)Oc1ccc2ccccc2c1 | inactive
C=CC(=O)OC | inactive
CC(C)CCCCCCCOC(=O)c1ccccc1C(=O)OCCCCCCCC(C)C | inactive
N#CCNCC#N | inactive
CN(C)N | inactive
CN1C[C@H](C(=O)N[C@]2(C)O[C@@]3(O)[C@@H]4CCCN4C(=O)[C@H](Cc4ccccc4)N3C2=O)C=C2c3cccc4[nH]cc(c34)C[C@H]21 | inactive
CCCCOP(=O)(O)OCCCC | inactive
O=C(O)CCl | inactive
Nc1cc(Cl)cc(Cl)c1 | inactive
O=[N+]([O-])c1ccc(Cl)cc1 | inactive
Cc1ccc(C)c2ccccc12 | inactive
COC(=O)COc1ccc(Cl)cc1Cl | inactive
CC(=O)c1cc2c(cc1C)C(C)(C)C(C)CC2(C)C (stereo unspecified) | inactive
Nc1ccc(-c2ccc(N)c(N)c2)cc1N | inactive
c1cc(OCC2CO2)ccc1Cc1ccc(OCC2CO2)cc1 (stereo unspecified) | inactive
C=CC(=O)OCCCCOC(=O)C=C | inactive
c1ccc2c(c1)CCCC2 | inactive
CCOC(=O)C1OC1(C)c1ccccc1 (stereo unspecified) | inactive
[Cl][Sb]([Cl])[Cl] | inactive
COc1ncc(F)c2nc(S(=O)(=O)Nc3c(F)cccc3F)nn12 | inactive
CC(C)[C@@H](C(=O)O[C@@H](C#N)c1cccc(Oc2ccccc2)c1)c1ccc(Cl)cc1 | inactive
O=[N+]([O-])c1cc([N+](=O)[O-])c2ccccc2c1 | inactive
O=C(O)C(Br)Br | inactive
C=CC(=O)OCCO | inactive
CCCCCCCCCCCCCCCC[N+](C)(C)C | inactive

Test system: not listed separately
Test: ATG_TCF_b_cat_CIS: Attagene CIS-FACTORIAL HepG2 Assay for human T-Cell-Factor with beta-catenin (TCF/b-cat) (AID 2282965)
Details: HepG2 TCF/beta-catenin cis-reporter transcription, actives raise or lower the signal
How it was run: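 HepG2 cells transiently transfected with cis-promoter-driven multiplexed reporter units; reporter mRNA measured 24 h after dosing by RT-PCR, FAM labelling, HpaI digestion and capillary electrophoresis. Bidirectional fitting relative to DMSO baseline.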

SMILES | outcome | AC50
CCCCCCCCCCCC#N | inactive | 
O=C(NC(=O)c1c(F)cccc1F)Nc1ccc(Oc2ccc(C(F)(F)F)cc2Cl)cc1F | inactive | 
CC1CCCC1.[C-]#[O+].[C-]#[O+].[C-]#[O+].[Mn] | inactive | 
CCCCNP(N)(N)=S | inactive | 
CC(=O)C=Cc1ccccc1 | inactive | 
CCC(=O)c1ccc(Cl)cc1 | inactive | 
C=CC(=O)OC | inactive | 
CC(C)CCCCCCCOC(=O)c1ccccc1C(=O)OCCCCCCCC(C)C | inactive | 
N#CCNCC#N | inactive | 
CN(C)N | inactive | 
CN1C[C@H](C(=O)N[C@]2(C)O[C@@]3(O)[C@@H]4CCCN4C(=O)[C@H](Cc4ccccc4)N3C2=O)C=C2c3cccc4[nH]cc(c34)C[C@H]21 |  | 94.2 µM (active)
O=[N+]([O-])C=Cc1ccccc1 |  | 18.9 µM (active)
CCCCOP(=O)(O)OCCCC | inactive | 
O=C(O)CCl | inactive | 
CC(O)CN(CC(C)O)CC(C)O (stereo unspecified) | inactive | 
Nc1cc(Cl)cc(Cl)c1 |  | 79 µM (active)

SMILES | outcome | AC50
O=[N+]([O-])c1ccc(Cl)cc1 | inactive | 
Cc1ccc(C)c2ccccc12 | inactive | 
C=CCO | inactive | 
COC(=O)COc1ccc(Cl)cc1Cl | inactive | 
[CH3][Sn]([Cl])([Cl])[Cl] | inactive | 
Nc1ccc(-c2ccc(N)c(N)c2)cc1N | inactive | 
c1cc(OCC2CO2)ccc1Cc1ccc(OCC2CO2)cc1 (stereo unspecified) |  | 35.2 µM (active)
C=CC(=O)OCCCCOC(=O)C=C |  | 60.4 µM (active)
CCOC(=O)C1OC1(C)c1ccccc1 (stereo unspecified) | inactive | 
[Cl][Sb]([Cl])[Cl] |  | 186 µM (active)
COc1ncc(F)c2nc(S(=O)(=O)Nc3c(F)cccc3F)nn12 | inactive | 
CC(C)[C@@H](C(=O)O[C@@H](C#N)c1cccc(Oc2ccccc2)c1)c1ccc(Cl)cc1 | inactive | 
C[C@]12CC[C@H]3[C@@H](CC[C@@]45O[C@@H]4C(O)=C(C#N)C[C@]35C)[C@@H]1CC[C@@H]2O |  | 75 µM (active)
O=[N+]([O-])c1cc([N+](=O)[O-])c2ccccc2c1 | inactive | 
CCCCCCCCCCCCCCCC[N+](C)(C)C |  | 5.71 µM (active)
